# Several values for one entry are separate records, joined by “and”; a condition that tells them apart may be missing. Equal values may be shown once. Results filed as inconclusive are left out. Values without a mark were called inactive. Activity calls are given as the source filed them. Calls come from the whole dose curve; as a rule, active = well fitted curve in the direction sought with a large enough effect; inconclusive = small, poorly fitted or top-dose-only effect, or another doubt; inactive = no such curve, though single readings can be large or run the other way.
# Experiment: qHTS Assay for Identifying Gametocytocidal Compounds (AID 743244);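 for max response: actives lower the fluorescent signal which means gametocytes are killed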
# Details: P. falciparum 3D7 stage III-V gametocytes, alamarBlue, 72 h; max response: stronger effect = lower value
# Source text: Malaria cases and deaths have dropped 50% in 29 countries since 2000 due to the combined effects of long-lasting insecticidal bednets, indoor residual spraying, and artemisinin-based combination therapies (ACTs). This success has raised hopes for malaria eradication and consequently stimulated interest in developing new reagents that block gametocyte transmission such as novel and safe gametocytocidal drugs. However, previous drug development efforts have focused primarily on the asexual parasites that cause symptoms, but not malaria transmission. Consequently, patients can remain infectious for weeks after the clearance of asexual parasites and clinical symptoms. To be transmitted from person to person via a mosquito, the parasites must switch from asexual to sexual development and produce male and female gametocytes. Malaria gametocytes consist of five stages (I, II, III, IV and V). The late stage gametocytes (III, IV and V) are difficult to be cultured in vitro and the long lifespan of mature gametocytes allows them being transmitted from host to mosquitoes unless they are completely eliminated by gametocytocidal agents. To identify gametocytocidal compounds which are capable of killing late stage P. falciparum gametocytes, a high throughput gametocyte viability assay was employed. This assay uses oxidoreduction indicator, alamarBlue, as a general measure of metabolic activity of gametocytes. Within live cells, the nonfluorescent resazurin is reduced to resorufin, a bright red fluorescence dye. Fluorescence decreases upon treatment of gametocytocidal compounds. P. falciparum gametocyte (3D7 strain) was used in this study.
# The 1536-well gametocycidal viability assay was based on the previous method of Tanaka et al. Stage III-V gametocytes were tested against three compound libraries, including 4265 compounds from NCGC pharmaceutical collection, 400 from Malaria Box library, and 550 from an internal collection of kinase inhibitors. Briefly, 2.5 ul/well incomplete medium was dispensed into each well of 1,536-well plates using the Multidrop Combi followed by 23 nl compound transferring using the NX-TR Pintool (WAKO Scientific Solutions, San Diego, CA). Then, 2.5 ul/well of gametocytes was dispensed with a seeding density of 20,000 cells/well using the Multidrop Combi. The assay plates were incubated for 72 h at 37C with 5% CO2. After addition of 5 ul/well of 2X AlamarBlue dye (Life Technologies, cat. no. DAL1100), the plates were incubated for 24 h at 37C with 5% CO2 and then were read in a fluorescence detection mode (Ex = 525 nm, Em = 598 nm) on a ViewLux plate reader (PerkinElmer).
# % is set by controls: 0 for no effect and ±100 for the full control effect; potency is the fitted concentration of half-maximal effect.
Structure (SMILES),max response,Potency
N[C@@H](C(=O)N[C@@H]1C(=O)N2C(C(=O)O)=C(Cl)CS[C@H]12)c1ccccc1,19.9%,–
COc1nc(N)nc2c1ncn2[C@@H]1O[C@H](CO)[C@@H](O)[C@@H]1O,4.43%,–
CN(C)CCc1c[nH]c2ccc(C[C@H]3COC(=O)N3)cc12,-7.68%,–
CCc1cc(C(N)=S)ccn1,-11%,–
C[C@@H]1CN(c2c(F)c(N)c3c(=O)c(C(=O)O)cn(C4CC4)c3c2F)C[C@H](C)N1,13.9%,–
COc1cc2c(Nc3ccc(Br)cc3F)ncnc2cc1OCC1CCN(C)CC1,–,9.35 µM (active) and 5.62 µM (active)
CC(C)C1CCC(C(=O)N[C@H](Cc2ccccc2)C(=O)O)CC1 (stereo not given in full),6.84%,–
COc1ncnc(NS(=O)(=O)c2ccc(N)cc2)c1OC,-8.03%,–
CC(C)(C#N)c1cc(Cn2cncn2)cc(C(C)(C)C#N)c1,7.01%,–
CCCCOc1ccc(CC(=O)NO)cc1,1.51%,–
Nc1nc(N)c2nc(CNc3ccc(C(=O)NC(CCC(=O)O)C(=O)O)cc3)cnc2n1 (stereo not given),32.7%,–
CCC(C)(C)c1ccc(CC(C)CN2C[C@@H](C)O[C@@H](C)C2)cc1 (stereo not given in full),21.2%,–
CCn1cc(C(=O)O)c(=O)c2cc(F)c(N3CCNCC3)nc21,0.203%,–
NNC(=O)c1ccncc1,-1.22%,–
CCCN[C@H]1CCc2nc(N)sc2C1,-5.22%,–
O=S(=O)(c1cccc2cnccc12)N1CCCNCC1,-7.26%,–
CC1=CC(=O)c2ccccc2C1=O,–,12.6 µM (active)
CC(C)(C)C(=O)OCOP(=O)(COCCn1cnc2c(N)ncnc21)OCOC(=O)C(C)(C)C,4.48%,–
O=c1cc(O)c(Cl)c[nH]1,10.3%,–
COc1ccccc1OCC(O)COC(N)=O (stereo not given),-1.63%,–

Structure (SMILES),max response,Potency
CC(C)NCC(O)c1ccc(NS(C)(=O)=O)cc1 (stereo not given),-0.473% and -8.06% and 37.8%,–
OCc1ccc(-c2nn(Cc3ccccc3)c3ccccc23)o1,-5.09%,–
NC(=O)c1ccc2[nH]ccc2c1,11.4%,–
CN(C)c1ccc(C(=C2C=CC(=[N+](C)C)C=C2)c2ccc(N(C)C)cc2)cc1,–,7.08 µM (active)
CCOc1cc(N)c(Cl)cc1C(=O)NCC1CN(Cc2ccc(F)cc2)CCO1 (stereo not given),1.28%,–
CCN(C)C(=O)Oc1cccc([C@H](C)N(C)C)c1,-3.35%,–
COC(=O)Nc1nc2ccc(Sc3ccccc3)cc2[nH]1,2.65%,–
CC1(C)[C@H](C(=O)O)N2C(=O)C[C@H]2S1(=O)=O,0.138%,–
CCN[C@H]1C[C@H](C)S(=O)(=O)c2sc(S(N)(=O)=O)cc21,4.01%,–
CN1CCN(c2c(F)cc3c(=O)c(C(=O)O)cn4c3c2OCN4C)CC1,0.61%,–
Nc1nc(=S)c2[nH]cnc2[nH]1,3.77% and 7.36%,–
Cc1oc(=O)oc1CN1CCN(c2cc3c(cc2F)c(=O)c(C(=O)O)c2n3C(C)S2)CC1 (stereo not given),2.62%,–
NC1(c2ccc(-c3nc4ccn5c(=O)[nH]nc5c4cc3-c3ccccc3)cc2)CCC1,–,11.8 µM (active)
O[C@@H](CNC[C@H](O)[C@H]1CCc2cc(F)ccc2O1)[C@@H]1CCc2cc(F)ccc2O1,–,11.2 µM (active)
Cc1cccc(N(C)C(=S)Oc2ccc3ccccc3c2)c1,6.54%,–
COc1cccc(N(C)C(=S)Oc2ccc3c(c2)CCCC3)n1,-0.766%,–
Cc1nnc(NS(=O)(=O)c2ccc(N)cc2)s1,-4.6%,–
CCCCCCNC(=O)n1cc(F)c(=O)[nH]c1=O,-3.88%,–
CCOCC(O)COc1ccc(NC(=O)CC[S+](C)C)cc1 (stereo not given),2.79%,–
CC(C)OC(=O)OCOP(=O)(CO[C@H](C)Cn1cnc2c(N)ncnc21)OCOC(=O)OC(C)C,5.62% and 30.5%,–
